# Data reported in article PMC4552634, “A New Set of Chemical Starting Points with Plasmodium falciparum Transmission-Blocking Potential for Antimalarial Drug Discovery” (PLoS ONE, 2015).
# Out of some 13,000 compounds screened, about 3,200 (25%) showed an effect of 50% or more. This is one part of the list.
# Tested on: P. falciparum stage V gametocytes
# Set-up: BacTiter-Glo ATP luminescence viability of purified stage V gametocytes in 384-well plates, per cent inhibition versus DMSO
# Details: 48 h, 5 µM; inhibitor
row,Structure (SMILES),% Inhibition [%]
1,COc1cccc(C(=O)N2CCN(Cc3cccc(NC(=O)c4cccs4)c3)CC2)c1 [TCMDC-136327],-13.29
2,Clc1ccc(CCNCCCCCCNCCc2ccc3c(c2)OCO3)cc1 [TCMDC-132042],88.67
3,Oc1ccc2nc(NCCCc3ccccc3)nc(NCCCc3ccccc3)c2c1 [TCMDC-138382],90.22
4,CNc1nc(N/N=C/c2cc3c(cc2[N+](=O)[O-])OCO3)nc(Nc2cccc(C(F)(F)F)c2)n1 [TCMDC-124216],15.24
5,O=C(Nc1ccc(Cl)c(Cl)c1)N[C@H]1CCN(CCCCCNC(=O)C2CC2c2ccc(Cl)c(Cl)c2)C1 (stereo partly drawn) [TCMDC-136266],-8.426
6,CC12CC3CC(C)(C1)CC(Nc1nc(N4CCOCC4)nc4ccccc14)(C3)C2 [TCMDC-123862],-97.33
7,Cc1cccc(C(=O)Nc2ccc(N3CCCN(Cc4cccc(O)c4)CC3)cc2)c1 [TCMDC-134958],-89.08
8,COc1ccc(Cc2c(Cl)nc3nc(N)nc(N)c3c2C)cc1 [TCMDC-138055],17.08
9,COCCN1CCC(C(=O)NCC(C)(C)c2nc(-c3ccc(Br)c(O)c3)c(-c3ccncc3)[nH]2)CC1 [TCMDC-140792],8.912
10,Nc1ccc(-c2nc3c(ccc4ccccc43)[nH]2)cc1 [TCMDC-124395],24.31
11,O=C(/C=C/c1ccccc1Cl)Nc1ccc(Br)c(OCCN2CCN(CCN3CCCC3)CC2)c1 [TCMDC-140961],38.25
12,CCCCNC(=O)C1CCCN(C(=O)c2ccc(O)c(-c3ccc(Cl)c(Cl)c3)c2)C1 (stereo not drawn) [TCMDC-140887],-1.062
13,CCOC(=O)c1ccc(OCCOc2ccccc2)cc1 [TCMDC-125533],1.604
14,CCOC(=O)c1[nH]c(-c2cccc(F)c2)nc1N [TCMDC-131794],-46.62
15,COc1ccccc1CNC(=O)CCn1c(=O)[nH]c2ccsc2c1=O [TCMDC-123587],30.03
16,Cc1cc2nc(-c3ccc(SCC(=O)Nc4ccc5c(c4)OCCO5)nc3)[nH]c2cc1C [TCMDC-125353],21.88
17,COc1ccc2ccccc2c1CCCCN1CCN(CC(c2ccc(F)cc2)N2CCC(N3CCCC3)CC2)CC1 (stereo not drawn) [TCMDC-135866],9.799
18,CCCC(N)C(=O)NC1CCN(c2c(F)c(N)c3c(=O)c(C(=O)O)cn4c3c2Oc2ccccc2-4)C1 (stereo not drawn) [TCMDC-125701],40.26
19,Cc1cc(NCCC(=O)NCCc2ccccc2)nc(NCCc2ccc(F)cc2)n1 [TCMDC-134782],63.79
20,CC(C)(C)c1ccc(CNCCOc2ccc(Nc3nnc(-c4ccc(-c5ncc[nH]5)cc4)o3)c3ccccc23)cc1 [TCMDC-138667],-26.34
21,CC(C)N1CCC(Oc2ccc(CN3CCN(C(c4ccccc4)c4ccc(Cl)cc4)CC3)cc2)CC1 (stereo not drawn) [TCMDC-132411],68.21
22,CN(c1ccc(NC(=O)Nc2cc(C(C)(C)C)on2)cc1)c1ccnc(NCCN2CCOCC2)n1 [TCMDC-141706],2.344
23,O=C(Nc1ccc(Cl)cc1)Nc1ccc(-c2cccc(-c3nc4ccc(F)cc4[nH]3)c2)cc1 [TCMDC-133186],-8.569

row,Structure (SMILES),% Inhibition [%]
1,Cc1cccc2nc(-c3ccc(-c4cccc(CN5CCC(C(N)=O)CC5)c4)s3)[nH]c12.O=C(O)C(F)(F)F [TCMDC-132690],-2.69
2,COc1cccc(-c2cnc(N)c(-c3nc4ccc(F)cc4[nH]3)c2)c1 [TCMDC-138791],-6.276
3,CCCCCCCN(CCCCCCC)CCCC(=O)Nc1ccnc2ccc(OC)cc12.O=C(O)C(=O)O [TCMDC-139843],-16.87
4,Nc1cccc(CNCc2ccc(-c3cccc(-c4nc5ccc(F)cc5[nH]4)c3)cc2)c1 [TCMDC-132937],-46.54
5,COc1ccc(N2CCc3c(-c4cccc5cnccc45)cc(C)nc32)c(C)c1 [TCMDC-136362],-0.3846
6,CC1C(c2cccc(Cl)c2)OCC(C)(C)N1C(=O)CCN1CCCCC1 (stereo not drawn) [TCMDC-137873],-11.63
7,CCCCC(CC)C(=O)C(NC(=O)[C@H](CSC(c1ccccc1)(c1ccccc1)c1ccccc1)NC(=O)OC(C)(C)C)C(=O)OC (stereo partly drawn) [TCMDC-138083],0.3187
8,O=c1cc(NCCCCNCc2cccc(Cl)c2)[nH]c2ccccc12 [TCMDC-139311],-48.31
9,COc1ccc(OC)c(C=CC(=O)NC2CCC(CN3CCC(c4c[nH]c5ccccc45)CC3)CC2)c1 (stereo not drawn) [TCMDC-139893],103
10,Cc1cc(N2CCCC2)nc(Nc2ccc(NC(=O)c3ccccc3)cc2)n1 [TCMDC-124713],-11.14
11,COc1ccc(-c2cc(C(=O)N[C@@H](CC3CCCCC3)C(=O)NCCN3CCCC3)ccc2O)cc1 [TCMDC-140802],56.09
12,COc1cccc2cc(C(=O)N[C@@H](CC(C)C)C(=O)N[C@H](/C=N/NC(=O)Cc3cccnc3)CCc3ccccc3)oc12 [TCMDC-135634],-9.897
13,CCCCCC(C)NC[C@@H](O)[C@H](Cc1ccccc1)NC(=O)c1cc(NCC)cc(N2CCCCS2(=O)=O)c1 (stereo partly drawn) [TCMDC-135293],40.73
14,c1ccc(-c2nc(NCCCn3ccnc3)cc(-c3ccncc3)n2)cc1 [TCMDC-125417],49.28
15,Cc1cc(NC(=O)c2cccs2)ccc1OC1CCN(Cc2ccc(F)cc2)C1 (stereo not drawn) [TCMDC-133754],20.26
16,O=C(NCc1cccc(C(F)(F)F)c1)C(c1cc2ccccc2o1)N1CCN(C(c2ccccc2)c2ccccc2)CC1 (stereo not drawn) [TCMDC-141008],8.041
17,O=C(/C=C/c1ccc(Cl)c(Cl)c1)N1CCC(CN2C3CCC2CC(c2c[nH]c4ccccc24)C3)CC1 (stereo not drawn) [TCMDC-139814],116.4
18,CCOc1ccc(C(C)NC(=O)Nc2ccccc2)cc1OCC (stereo not drawn) [TCMDC-123556],52.41
19,Cc1cc(OCCCN2CCCCC2C)ccc1NC(=O)COc1ccc(Cl)cc1C(=O)c1cc(Cl)cc(C#N)c1 (stereo not drawn) [TCMDC-134727],73.35
20,COC(=O)c1cccc(CNCc2ccc(-c3ccc(-c4nc5cc(C(F)(F)F)ccc5[nH]4)s3)cc2)c1.O=C(O)C(F)(F)F [TCMDC-132958],-50.86
21,O=C(Nc1ccc(Cl)cc1)Nc1cccc(-c2ccc(-c3nc4ccccc4[nH]3)cc2)c1 [TCMDC-133182],-15.2
22,CON(C)C(=O)[C@@H](CCCCNC(=O)OCc1ccccc1)NC(=O)OC(C)(C)C [TCMDC-132004],-2.99
